Assay results from PubChem BioAssay (Tox21).
Records with an inconclusive call do not appear. Active and inactive are the calls of the source. Unless noted, calls follow the shape of the dose curve; as a rule, active = well fitted curve in the direction sought with a large enough effect in the repeat runs; inconclusive = weak or mixed curves; inactive = no such curve, though single readings can be large; an effect the other way counts as inactive or inconclusive.

Legend:
[1] = qHTS assay to identify aromatase inhibitors - cell viability counter screen (AID 743084);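 also: cells stimulated with testosterone during compound exposure; nearly all actives have a fitted effect of over 55% in size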
[2] = biological target: Aryl hydrocarbon receptor (Homo sapiens) (UniProt P35869); assay: qHTS assay to identify small molecule that activate the aryl hydrocarbon receptor (AhR) signaling pathway (AID 743085);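 also: HG2L7.5c1 human HepG2 liver cells with stably integrated DRE-driven firefly reporter; series mostly up to about 70 µM; nearly all actives have a fitted effect of over 15% in size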
How it was run: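 Reporter assay in engineered HepG2 line HG2L7.5c1, whose plasmid carries twenty dioxin responsive elements upstream of firefly luciferase. Treatment lasted 24 h at 37C; ONE-Glo luminescence gauged induction.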

[3] = qHTS assay to identify small molecule that activate the aryl hydrocarbon receptor (AhR) signaling pathway - cell viability counter screen (AID 743086);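 also: HepG2 liver cells carrying the AhR DRE luciferase reporter; series mostly up to about 70 µM; nearly all actives have a fitted effect of over 45% in size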
How it was run: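 HepG2-AhR-luc (HG2L7.5c1) cells, 4000/well, were preincubated 5 h at 37C, exposed to compound in qHTS format for 24 hr at 37C, then given CellTiter-Fluor for 30 min; viability was read as fluorescence in the reporter wells.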

[4] = biological target: Peroxisome proliferator-activated receptor gamma (Homo sapiens) (UniProt P37231); assay: qHTS assay to identify small molecule agonists of the peroxisome proliferator-activated receptor gamma (PPARg) signaling pathway (AID 743094; active = well fitted activation curve with a large enough effect in the signal ratio in the repeat runs, not every such curve was filed as active; the % refers to the signal ratio)
How it was run: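 HEK293H PPARg-bla cells, 5 h settle at 37C/5% CO2; compound (DMSO) 17 h, 37C; B/G FRET substrate 1 h RT; fluorescence intensity read-out. qHTS format.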

[5] = biological target: Peroxisome proliferator-activated receptor gamma (Homo sapiens) (UniProt P37231); assay: qHTS assay to identify small molecule antagonists of the peroxisome proliferator-activated receptor gamma (PPARg) signaling pathway (AID 743191; calls by dose curve; also: series mostly up to about 63 µM; nearly all actives have a fitted effect of over 30% in size)
How it was run: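 GeneBLAzer PPARg UAS-bla HEK293H cells carrying a UAS-driven beta-lactamase reporter were plated at 3000 cells/well, preincubated 5 h at 37C, then given compound for 17 h at 37C; LiveBLAzer B/G FRET substrate was read after 1 h at room temperature.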

[6] = qHTS assay for small molecule agonists of the antioxidant response element (ARE) signaling pathway (AID 743202; active = well fitted activation curve with a large enough effect in the signal ratio in the repeat runs, not every such curve was filed as active; the % refers to the signal ratio)
How it was run: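 Following a 16 h, 37 C exposure of reporter HepG2 cells (ARE-driven beta-lactamase, 2,000 cells/well) to compounds, FRET substrate was applied for 2 h at room temperature and fluorescence intensity recorded.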

[7] = qHTS assay for small molecule agonists of the antioxidant response element (ARE) signaling pathway - cell viability counter screen (AID 743203; calls by dose curve; also: nearly all actives have a fitted effect of over 55% in size)
How it was run: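 Luminescence read-out (CellTiter-Glo, 30 min at room temperature) measured cell viability in the same wells as the ARE beta-lactamase reporter. HepG2 ARE-bla cells were treated with compounds for 16 hrs at 37C/5% CO2.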

[8] = qHTS assay for small molecule activators of the heat shock response signaling pathway - cell viability counter screen (AID 743209); also: nearly all actives have a fitted effect of over 50% in size
How it was run: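 HSE-bla HeLa; 1500 cells/well; overnight 37 C, 5% CO2; compound 5 h 37 C; LiveBLAzer B/G substrate 2.5 h RT; CellTiter-Glo 30 min RT; luminescence.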

[9] = biological target: Peroxisome proliferator-activated receptor delta (Homo sapiens) (UniProt Q03181); assay: qHTS assay to identify small molecule agonists of the peroxisome proliferator-activated receptor delta (PPARd) signaling pathway (AID 743212; calls by dose curve)
How it was run: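 Beta-lactamase reporter read by fluorescence (LiveBLAzer B/G FRET, 2 h, room temperature). Test agents, in DMSO, incubated at 37 C with PPARd-bla HEK293H cells.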

[10] = qHTS assay to identify small molecule antagonists of the peroxisome proliferator-activated receptor delta (PPARd) signaling pathway - cell viability counter screen (AID 743213); also: nearly all actives have a fitted effect of over 50% in size
How it was run: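 PPARd-bla HEK293H cells (3000/well) got compound plus 300 nM L165041 agonist for 17 h at 37 C. Viability in the same wells came from CellTiter-Glo luminescence after 30 min at room temperature.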

[11] = qHTS assay to identify small molecule agonists of the farnesoid-X-receptor (FXR) signaling pathway - cell viability counter screen (AID 743218); also: nearly all actives have a fitted effect of over 45% in size
How it was run: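 Luminescence from CellTiter-Glo, read after 30 min at RT, reports viability of GeneBLAzer FXR-UAS-bla HEK 293T cells treated 16 h with compounds in the wells used for the beta-lactamase reporter.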

[12] = qHTS assay to identify small molecule antagonists of the farnesoid-X-receptor (FXR) signaling pathway - cell viability counter screen (AID 743221; active = well fitted cell-killing curve with a large enough effect in the repeat runs, not every such curve was filed as active; also: nearly all actives have a fitted effect of over 50% in size)
How it was run: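 CellTiter-Glo, 30 min RT, luminescence; same wells as the LiveBLAzer FRET read. Cells: FXR-UAS-bla HEK 293T. Treatment: compound with chenodeoxycholic acid 50 uM final, 16 h at 37 C.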

[13] = biological target: Vitamin D3 receptor (Homo sapiens) (UniProt P11473); assay: qHTS assay to identify small molecule antagonists of the vitamin D receptor (VDR) signaling pathway (AID 743223; active = well fitted inhibition curve with a large enough effect in the signal ratio in the repeat runs, not every such curve was filed as active; the % refers to the signal ratio)
How it was run: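 After VDR-bla cells are plated and left 4 h at 37C, DMSO-dissolved compounds and 3 nM (final) calcitriol agonist are added. Incubation continues 16 h at 37C; FRET beta-lactamase substrate then develops 2 h at room temperature.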

[14] = qHTS assay for small molecule activators of the heat shock response signaling pathway (AID 743210; active = well fitted activation curve with a large enough effect in the signal ratio in the repeat runs, with a control signal flat, not every such curve was filed as active; the % refers to the signal ratio; also: series mostly up to about 63 µM)
How it was run: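 Heat shock element–beta-lactamase HeLa reporter cells; qHTS with compounds for 5 h at 37 C; detection by FRET substrate fluorescence after 2.5 h at RT.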

[15] = qHTS assay to identify small molecule agonists of the peroxisome proliferator-activated receptor delta (PPARd) signaling pathway - cell viability counter screen (AID 743211); also: nearly all actives have a fitted effect of over 55% in size
How it was run: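 Multiplexed format: after the 2 h room-temperature LiveBLAzer B/G FRET step, CellTiter-Glo was added to the same wells. Luminescence after 30 min gave cell viability; compound exposure was 17 h at 37C.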

[16] = biological target: Peroxisome proliferator-activated receptor delta (Homo sapiens) (UniProt Q03181); assay: qHTS assay to identify small molecule antagonists of the peroxisome proliferator-activated receptor delta (PPARd) signaling pathway (AID 743215; active = well fitted inhibition curve with a large enough effect in the signal ratio in the repeat runs, not every such curve was filed as active; the % refers to the signal ratio;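 also: cells stimulated with agonist L165041 at 300 nM final during compound exposure; series mostly up to about 62 µM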)
How it was run: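 HEK293H GeneBLAzer PPARd UAS-bla reporter cells; cpd + L165041 300 nM final, 17 h 37 C; LiveBLAzer B/G FRET substrate 2 h RT; fluorescence intensity read-out. Antagonist mode.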

[17] = biological target: Bile acid receptor (Homo sapiens) (UniProt Q96RI1); assay: qHTS assay to identify small molecule antagonists of the farnesoid-X-receptor (FXR) signaling pathway (AID 743217; active = well fitted inhibition curve with a large enough effect in the signal ratio in the repeat runs, not every such curve was filed as active; the % refers to the signal ratio)
How it was run: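 Read-out: beta-lactamase FRET fluorescence (LiveBLAzer B/G substrate, 2 h, room temperature) in GeneBLAzer FXR-UAS-bla HEK 293T cells. Compounds were co-dosed with 50 uM chenodeoxycholic acid (final) and incubated 16 h at 37 °C.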

[18] = biological target: Bile acid receptor (Homo sapiens) (UniProt Q96RI1); assay: qHTS assay to identify small molecule agonists of the farnesoid-X-receptor (FXR) signaling pathway (AID 743220; active = well fitted activation curve with a large enough effect in the signal ratio in the repeat runs, not every such curve was filed as active; the % refers to the signal ratio)
How it was run: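 FXR-UAS-bla HEK 293T cells carrying a UAS-driven beta-lactamase reporter were plated for 5 h at 37C/5% CO2, then exposed to DMSO-dissolved Tox21 10K compounds for 16 h at 37C. A LiveBLAzer B/G FRET substrate was loaded for 2 h at room temperature before fluorescence reading.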

[19] = qHTS assay to identify small molecule antagonists of the peroxisome proliferator-activated receptor gamma (PPARg) signaling pathway - cell viability counter screen (AID 743194); also: nearly all actives have a fitted effect of over 55% in size
How it was run: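 PPARg-UAS-bla HEK293H cells were plated, rested 5 h at 37 C, then treated with compounds plus rosiglitazone (50 nM final) for 17 h at 37 C; viability was then read by CellTiter-Glo luminescence after 30 min at room temperature.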

[20] = biological target: Vitamin D3 receptor (Homo sapiens) (UniProt P11473); assay: qHTS assay to identify small molecule agonists of the vitamin D receptor (VDR) signaling pathway (AID 743222; calls by dose curve)
How it was run: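 Beta-lactamase reporter readout (LiveBLAzer B/G FRET, 2 h RT) in VDR-bla cells after 16 h compound treatment at 37C, 5% CO2; cells pre-incubated 4 h before pin transfer of DMSO solutions.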

Measured: Potency

Aryl hydrocarbon receptor (Homo sapiens), sequence (P35869 whole entry, looked up): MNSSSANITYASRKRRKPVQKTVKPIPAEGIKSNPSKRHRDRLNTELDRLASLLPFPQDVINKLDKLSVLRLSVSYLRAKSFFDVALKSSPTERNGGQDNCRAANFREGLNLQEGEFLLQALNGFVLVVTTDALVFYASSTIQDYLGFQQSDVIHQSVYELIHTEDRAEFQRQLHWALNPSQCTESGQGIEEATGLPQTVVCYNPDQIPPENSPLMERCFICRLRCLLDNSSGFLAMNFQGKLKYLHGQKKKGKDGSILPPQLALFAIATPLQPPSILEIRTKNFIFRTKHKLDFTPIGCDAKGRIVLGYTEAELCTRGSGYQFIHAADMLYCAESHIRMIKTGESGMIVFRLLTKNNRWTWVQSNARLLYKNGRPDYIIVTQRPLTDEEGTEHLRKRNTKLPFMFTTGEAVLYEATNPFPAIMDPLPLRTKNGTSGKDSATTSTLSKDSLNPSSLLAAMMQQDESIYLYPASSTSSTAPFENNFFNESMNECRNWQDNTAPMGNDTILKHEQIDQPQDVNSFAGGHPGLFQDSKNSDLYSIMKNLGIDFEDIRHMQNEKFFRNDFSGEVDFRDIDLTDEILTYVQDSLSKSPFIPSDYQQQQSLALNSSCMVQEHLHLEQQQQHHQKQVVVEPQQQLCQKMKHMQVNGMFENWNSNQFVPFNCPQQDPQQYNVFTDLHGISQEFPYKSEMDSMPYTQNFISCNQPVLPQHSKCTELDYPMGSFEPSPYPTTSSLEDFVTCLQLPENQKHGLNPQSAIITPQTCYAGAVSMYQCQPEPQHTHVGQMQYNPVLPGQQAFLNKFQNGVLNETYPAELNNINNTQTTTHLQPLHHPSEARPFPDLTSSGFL
Peroxisome proliferator-activated receptor gamma (Homo sapiens), sequence (P37231 whole entry, looked up): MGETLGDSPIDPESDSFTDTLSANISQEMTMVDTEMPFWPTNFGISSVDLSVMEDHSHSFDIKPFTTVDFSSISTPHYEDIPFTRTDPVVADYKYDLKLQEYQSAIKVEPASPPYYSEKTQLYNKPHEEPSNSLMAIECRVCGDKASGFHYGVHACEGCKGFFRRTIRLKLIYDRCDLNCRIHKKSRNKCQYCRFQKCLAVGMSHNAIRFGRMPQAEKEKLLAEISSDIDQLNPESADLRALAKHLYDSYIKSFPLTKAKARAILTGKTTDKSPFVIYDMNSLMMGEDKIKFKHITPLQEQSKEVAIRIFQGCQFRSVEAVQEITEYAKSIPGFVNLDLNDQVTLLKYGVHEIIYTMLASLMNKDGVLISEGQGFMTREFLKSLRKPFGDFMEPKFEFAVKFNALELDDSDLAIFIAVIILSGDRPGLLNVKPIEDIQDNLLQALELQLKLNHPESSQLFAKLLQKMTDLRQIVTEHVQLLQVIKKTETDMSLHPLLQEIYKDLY
Vitamin D3 receptor (Homo sapiens), sequence (P11473 whole entry, looked up): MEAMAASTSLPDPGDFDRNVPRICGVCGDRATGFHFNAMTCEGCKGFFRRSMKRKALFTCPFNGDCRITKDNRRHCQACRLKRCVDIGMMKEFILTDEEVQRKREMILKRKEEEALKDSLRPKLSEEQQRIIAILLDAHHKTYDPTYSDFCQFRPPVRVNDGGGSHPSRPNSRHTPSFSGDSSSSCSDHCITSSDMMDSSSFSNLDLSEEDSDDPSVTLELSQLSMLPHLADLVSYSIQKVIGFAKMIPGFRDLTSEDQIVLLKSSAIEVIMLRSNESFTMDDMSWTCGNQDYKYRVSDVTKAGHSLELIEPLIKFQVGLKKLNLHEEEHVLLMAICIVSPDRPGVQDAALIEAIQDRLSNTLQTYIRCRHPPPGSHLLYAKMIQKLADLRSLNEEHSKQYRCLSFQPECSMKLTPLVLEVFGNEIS
Peroxisome proliferator-activated receptor delta (Homo sapiens), sequence (Q03181 whole entry, looked up): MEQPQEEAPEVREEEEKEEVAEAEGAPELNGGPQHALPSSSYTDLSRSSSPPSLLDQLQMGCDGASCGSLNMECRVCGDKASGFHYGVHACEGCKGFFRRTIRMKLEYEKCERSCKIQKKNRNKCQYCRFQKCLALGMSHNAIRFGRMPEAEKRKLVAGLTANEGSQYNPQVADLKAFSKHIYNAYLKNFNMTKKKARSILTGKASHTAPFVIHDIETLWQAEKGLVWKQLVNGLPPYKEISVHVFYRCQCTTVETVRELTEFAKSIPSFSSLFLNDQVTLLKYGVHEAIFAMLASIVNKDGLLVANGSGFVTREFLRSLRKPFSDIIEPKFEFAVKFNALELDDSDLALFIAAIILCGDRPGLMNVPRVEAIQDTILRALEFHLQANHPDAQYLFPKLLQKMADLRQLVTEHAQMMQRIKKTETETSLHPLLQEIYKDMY
Bile acid receptor (Homo sapiens), sequence (Q96RI1 whole entry, looked up): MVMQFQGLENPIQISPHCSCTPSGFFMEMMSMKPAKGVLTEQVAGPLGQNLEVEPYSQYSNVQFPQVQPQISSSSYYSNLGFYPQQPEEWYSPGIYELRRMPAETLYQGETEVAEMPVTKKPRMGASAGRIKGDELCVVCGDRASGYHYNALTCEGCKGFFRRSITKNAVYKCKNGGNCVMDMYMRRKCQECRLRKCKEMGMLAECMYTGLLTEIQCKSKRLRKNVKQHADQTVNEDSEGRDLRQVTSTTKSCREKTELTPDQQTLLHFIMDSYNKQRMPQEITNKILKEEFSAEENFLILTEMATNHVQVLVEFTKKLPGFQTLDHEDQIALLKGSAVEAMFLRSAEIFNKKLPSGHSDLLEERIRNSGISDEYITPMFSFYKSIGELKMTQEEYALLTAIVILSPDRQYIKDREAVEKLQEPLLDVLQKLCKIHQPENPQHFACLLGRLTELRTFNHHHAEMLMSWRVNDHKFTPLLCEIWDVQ

C[C@@H](N)C(=O)O
not listed: [14] | [15] | [16] | [17] | [18] | [19] | [20]
inactive: all other assays above

CN(CC1(C)CCCO1)S(=O)(=O)c1ccc(Cl)c(S(N)(=O)=O)c1 (centres undefined)
not listed: [9] | [12] | [13] | [19] | [20]
inactive: all other assays above

OCc1c2ccccc2cc2ccccc12
not listed: [5] | [6] | [9] | [17] | [18]
inactive: all other assays above

O=C1C=CC(=O)O1
not listed: [6] | [9] | [13] | [19] | [20]
inactive: all other assays above

O=C(O)[C@@H]1CSCN1
not listed: [5] | [6] | [17] | [18] | [19]
inactive: all other assays above

NCCC(O)(P(=O)(O)O)P(=O)(O)O
not listed: [5] | [6] | [13] | [15] | [20]
inactive: all other assays above

Cc1ccsc1C(=CCCN1CCC[C@@H](C(=O)O)C1)c1sccc1C
not listed: [5] | [6] | [13] | [14] | [17] | [18] | [20]
inactive: all other assays above

CCCCCCC
not listed: [5] | [9] | [13] | [14] | [15] | [16] | [20]
inactive: all other assays above

CC(C)(C)c1ccc(OC(=O)c2ccccc2O)cc1
not listed: [6] | [9] | [16] | [19]
inactive: all other assays above

C=Cc1ccccc1
not listed: [5] | [13] | [17] | [18]
inactive: all other assays above

COc1ccccc1N1CCN(CCCNc2cc(=O)n(C)c(=O)n2C)CC1
not listed: [5] | [6] | [9] | [11] | [17] | [18] | [19]
inactive: all other assays above

Cc1ccc(C=O)s1
not listed: [5] | [6] | [9] | [14] | [17] | [18]
inactive: all other assays above

O=C1CCCCC1C1CCCCC1 (centres undefined)
not listed: [5] | [17] | [18]
inactive: all other assays above

CCN1CC(CCN2CCOCC2)C(c2ccccc2)(c2ccccc2)C1=O (centres undefined)
not listed: [6] | [13] | [16] | [19] | [20]
inactive: all other assays above

CCNCCO
not listed: [5] | [12] | [13] | [16]
inactive: all other assays above

Cc1cccc(C)c1NC(=O)CN1CCCCCC1
not listed: [5] | [12] | [13] | [15] | [17] | [18]
inactive: all other assays above

Oc1ccccc1C=NCc1ccccc1
not listed: [9] | [19]
inactive: all other assays above

C=CC(C)(O)CC/C=C(\C)CCC=C(C)C (centres undefined)
not listed: [5] | [6] | [9] | [13] | [20]
inactive: all other assays above

OCCN(CCO)CCN(CCO)CCO
inactive: [1] | [2] | [3] | [4] | [7] | [8] | [14] | [15] | [10] | [11] | [20]
